# About 2,700 (4%) of roughly 68,000 compounds showed an effect of 50% or more. The list comes from a sample in which strong results are over-represented; it also holds similar structures and randomly drawn compounds.
# System: Plasmodium berghei
# Experiment: Screen against P. berghei liver stage (PbLuc), transformed with Luciferase, at 2uM
# Assay type: functional, HepG2
# Conditions: tested at 2 uM
row,SMILES,INHIBITION
1,CC1(CCNC(=O)NCc2ccsc2)OCCO1,57.23%
2,COCCN1CCC2(CC1)CC(CC(N)=O)c1ccc(F)cc12 (stereo not given),53.06%
3,CCC[C@@H]1CN(Cc2cc(C#N)n(C)c2C)C[C@H]1NS(C)(=O)=O,1.88%
4,O=C(NCCOCCO)[C@@]12CNC[C@@H]1CN(C1CCCC1)C2,45.82%
5,CC(C)O[C@@H]1CC[C@H]2[C@H]1OCCN2C(=O)c1nn(C)c2ccccc12,-13.37%
6,CCS(=O)(=O)N1C[C@@H]2CN(Cc3cccs3)CCO[C@@H]2C1,-20.67%
7,CNC(=O)c1cccc(CNC(C)c2cc(C)ccc2OC(F)F)c1 (stereo not given),25.55%
8,CCCc1cc(C(=O)N(C)Cc2cccc3cnccc23)n(C)n1,19.91%
9,Cc1cc(C(=O)Nc2n[nH]c(C3CC3)n2)c2c(C)noc2n1,-54.55%
10,CC(=O)N1CCC(C(=O)NCCN2CCC(C)CC2)CC1,44.99%
11,Cc1ccc(NS(=O)(=O)c2cc3c(c(C(=O)O)c2)OCCO3)c(F)c1,57.95%
12,O=c1[nH]c(-c2cccnc2)nc2c1CCN(S(=O)(=O)N1CCCC1)C2,-15.3%
13,O=C(NC1CC1)[C@H]1C[C@H]2OCC[C@H]2N(CC2CC2)C1,28.49%
14,Cc1ccc(N2C[C@H]3OCC[C@H]3[C@H](C(=O)NCC3CC3)C2)nn1,-11.4%
15,COc1cccc(CNc2c(C)cnc3c2c(=O)n(C)c(=O)n3C)c1,-9.49%
16,CCc1ccc(NS(=O)(=O)C=c2[nH]c(=O)n3cccc3c2=O)cc1,-1.14%
17,NCCCNS(=O)(=O)Cc1ccc(Br)cc1,5.28%
18,Cc1nc(-c2c(-c3ccccc3)ncn2CCCN2CCOCC2)c[nH]1,64.9%
19,CCCC1CCCN(Cc2csc(-c3ncccn3)n2)CC1 (stereo not given),33.5%
20,Cc1nn(C)cc1CCC(=O)N1CCCC(n2cncn2)C1 (stereo not given),26.71%
21,c1csc(-c2nc(CN3CCOC(Cn4cncn4)C3)co2)c1 (stereo not given),71.48%
22,Cc1ccc(C(=O)N2CC[C@@]3(O)CCCC[C@H]3C2)cc1,16.45%
23,O=C(Cn1cc(Cl)cn1)N1CCCC(c2cc3ccccc3cn2)C1 (stereo not given),36.98%
24,Cc1cnc(N2CCC3(CCCN3C(=O)c3ccco3)CC2)nc1,26.01%
25,CN1CCOC(CNCC(=O)NCCc2ccc(F)cc2)C1 (stereo not given),-8.14%
26,Cc1nn(-c2ccccc2)c(C)c1CN1CCNCC1,1.79%
27,CNC(=O)CCOC(=O)c1cccc(-n2cccn2)c1,55.25%

row,SMILES,INHIBITION
1,COCCCNC(=O)c1cc(-c2cnc(N(C)C)nc2)cn1CC1CC1,58.6%
2,COC1CCN(C(=O)C2CC(=O)N(c3ccccc3Br)C2)CC1 (stereo not given),22.86%
3,Cc1ccsc1CN1C[C@@H]2CN(Cc3cccnc3)CCO[C@@H]2C1,4.26%
4,COCCN1CCC2(CC1)CN(C(=O)c1cccs1)CCO2,57.31%
5,Cc1nc2[nH]cnc(NCCN3CCCC3)c-2n1,-20.68%
6,O=C(Cc1ccon1)NC1CCCN(c2ccccc2F)C1=O (stereo not given),28.73%
7,O=C(c1ccccc1O)N1CCN(C(=O)C2CCC2)CC1,51.31%
8,CC/N=c1\nc(NCC)nc2n1C(O)(Nc1cc(Cl)ccc1Cl)CS2 (stereo not given),28.5%
9,CC(C)(CN1CCC(Cc2ccc(CO)cc2)C1)N1CCOCC1 (stereo not given),-57.88%
10,CCNC(=O)C(C)NC(=O)Nc1ccccc1SCC (stereo not given),60.13%
11,CC(=O)N1CCCC1C(=O)NCCOc1cccc(F)c1 (stereo not given),16.25%
12,Cn1cc(CN2CC[C@H](O)[C@@H]2Cc2ccncc2)cn1,23.94%
13,FC(F)(F)Oc1ccc(-c2c[nH]c([C@@H]3COCCN3)n2)cc1,12.28%
14,CCc1noc(CNc2ccc(C(=O)N3CCCC3)cc2C)n1,24.15%
15,CS(=O)(=O)NCCCNC(=O)c1cccnc1O,-55.03%
16,Cn1nc(C2CCCN(Cc3ccc(F)c(F)c3)C2)c2nccnc21 (stereo not given),38.65%
17,CC(Cn1cccn1)NCc1nc(-c2cccc(Cl)c2)no1 (stereo not given),73.05%
18,CC(C)CNc1nccc(-c2cnc3sc(Cl)cn3c2=O)n1,-24.85%
19,O=C(NCCNc1ncccn1)N1CCc2ccccc2C1,-17.17%
20,CCN(Cc1cnn(C)c1)C[C@H]1CC[C@@H](Cc2ccc(CO)cc2)O1,36.78%
21,CN(CCC#N)C(=O)CSc1cc(F)ccc1F,6.82%
22,Cc1[nH]c2c(C)ccc(C)c2c1CC(=O)NCCCNc1cccnc1,-10.38%
23,Cc1cc(CN(C)C2CCCN(c3cccnn3)C2)on1 (stereo not given),13.35%
24,Cc1cnn(CC2CCCN2CC(=O)N(C)CCC#N)c1 (stereo not given),-31.3%
25,Cc1cccc(N2CCC3(CCCN3Cc3c(C)nn(C)c3C)CC2)n1,-28.5%
26,N#Cc1ccc(CN2CCCN(C(=O)CCn3cncn3)CC2)cc1,12.43%
27,O=C(c1cnc(-c2cccs2)s1)N1CCCN2CCCC2C1 (stereo not given),-38.96%

row,SMILES,INHIBITION
1,CS(=O)(=O)N1CCC(NC(=O)COc2ccc(Cl)c(Cl)c2)CC1,-34.45%
2,COCC(=O)N1CCN(C(=O)c2cccs2)[C@@H](C(=O)OC)C1,-19.02%
3,CC(C)C(NC(=O)NCc1cccnc1N(C)C)c1cccs1 (stereo not given),-16.65%
4,Cc1csc(N2CCN(C(=O)C(C)n3cncn3)CC2)n1 (stereo not given),4.18%
5,CC(C)(C)OC(=O)N1CCN(C(=O)c2cnn3c2OCCC3)CC1,-14.01%
6,Cc1ccc2[nH]c(=O)c(CNCCCN3CCOCC3)cc2c1,22.39%
7,CNC(=O)C1(C)CCCN1Cc1cnn(C)c1C (stereo not given),18.15%
8,CCn1c(CN2CCN(CC(N)=O)CC2)nc2c(F)cccc21,27.55%
9,Oc1cc(-c2cccs2)nc(C2CCCN(CC3=CCCOC3)C2)n1 (stereo not given),51.88%
10,CCN(CC)C(CNCc1ccc(C)o1)c1ccco1 (stereo not given),15.89%
11,CC(C)Nc1ncnc2c1CCN(C(=O)NCc1cccc(F)c1)CC2,-36.75%
12,CCN1C(=O)CCC12CCCN(Cc1nccs1)CC2 (stereo not given),-23.02%
13,O=C(C1CCCCC1)N1CC2(CCNCC2)C1,27.1%
14,COCC1CN(C(=O)Cc2cccs2)Cc2c1cnn2C (stereo not given),-41.11%
15,CCc1[nH]ncc1C(=O)N1CCCC(n2nc(C)cc2C)C1 (stereo not given),12.75%
16,COc1ccc(CNCc2ccnc(N3CCOCC3)c2)cc1OC,62.13%
17,Cc1noc(OCC(=O)N2CCCCC2C)n1 (stereo not given),50.32%
18,COc1ccccc1C1(CNc2cc(C(=O)N(C)C)ccn2)CC1,33.78%
19,Cc1ccc(CN2C[C@@H](OCc3csc(C)n3)[C@H]3COC[C@H]32)s1,9.36%
20,Cc1ncc2c(n1)CN(CC(=O)Nc1ccncc1)CC2,-63.75%
21,O=C(C1CCC2(CCN(Cc3cccnc3)CC2)CO1)N1CCCC1 (stereo not given),-84.83%
22,O=C(CCc1ccc2c(c1)OCO2)N1CCCC(n2cccn2)C1 (stereo not given),-29.38%
23,Cc1noc(C)c1-c1cc(C2CCNCC2)ccn1,-18.04%
24,Cn1nc(C(=O)N2CCC(Oc3ccc(C#N)cn3)CC2)ccc1=O,37.08%
25,COc1ccc(-c2nnc(SC(C)C(N)=O)[nH]2)c(OC)c1 (stereo not given),-61.3%
26,N[C@H]1CN(C(=O)Cc2ccc(Cl)c(Cl)c2)C[C@@H]1C1CC1,4.72%
27,CSCC(CCO)NC(=O)Nc1ccc(Br)cc1 (stereo not given),-39.48%

row,SMILES,INHIBITION
1,O=C(CC[C@@H]1CCCN2CCCC[C@H]12)NCCc1cc(O)ncn1,-20.38%
2,Cc1noc(C)c1C(=O)NCC(c1ccsc1)N(C)C (stereo not given),-12.82%
3,Cc1noc(C)c1S(=O)(=O)N1CCC(Oc2ccccn2)CC1,-11.22%
4,Cc1ccc(OCC(C)NS(C)(=O)=O)cc1C (stereo not given),52.85%
5,COCCNC(=O)N1CC(Cc2ccccc2F)C1,-41.64%
6,CS(=O)(=O)c1cncnc1C1CCCN(C(=O)Nc2ccc(F)cc2)C1 (stereo not given),-0.7%
7,Cc1nn2cc(CCNC(=O)c3cc(C(C)C)nn3C)nc2s1,-8.8%
8,CC(C)N(CCNC(=O)N1CCCC(N(C)C)C1)C1CC1 (stereo not given),73.01%
9,Cn1c(-c2ccccc2Cl)nc2cc(C(=O)NC(CO)CO)cnc21,56.89%
10,O=S(=O)(C1CC1)N1CCc2onc(COc3ccccn3)c2C1,16.03%
11,c1csc(-c2nc(CN3CCOC(Cn4cccn4)C3)cs2)c1 (stereo not given),45.83%
12,c1cncc(OCC2CN(Cc3ccsc3)Cc3nccn3C2)c1 (stereo not given),45.82%
13,CCN1CCC(CNC(=O)C2(c3ccc(F)cc3)CC2)C1 (stereo not given),20.41%
14,O=C(NCCc1ccncc1)c1ccc(N2CCOCC2)cc1,68.9%
15,O=C1NCCN1C1CCCN(Cc2nnc(-c3ccc(F)cc3)o2)C1 (stereo not given),-43.47%
16,Cc1csc(C(=O)NCCN2CCC(c3cccs3)CC2)c1,18.23%
17,CN(Cc1cscn1)C1CCN(C(=O)OC(C)(C)C)CC1,-33.82%
18,Cc1n[nH]c(C)c1CCN(C)C(=O)C(c1cccnc1)N1CCOCC1 (stereo not given),51.31%
19,CCc1nc2ccccc2c(=O)n1CC1(O)CCN(C(=O)COC)CC1,56.99%
20,CS(=O)(=O)N1CCCC1c1ccnc2nccn12 (stereo not given),12.35%
21,Cc1nc2n(n1)CC(NCc1cc(Cl)c3c(c1)OCCCO3)CC2 (stereo not given),3.86%
22,Cc1nc(C)n(CC2CCCCN2CC(=O)Nc2c(C)n[nH]c2C)n1 (stereo not given),-91.52%
23,Cc1cccc2c1NC1(CCCC1)NC2=O,19.81%
24,Cn1ccc(NC(=O)Cc2cccc(F)c2)n1,19.89%
